Granule exo inh = LAMP-1 surface exposure blockers, TALL-104 cells – cell-based, flow cytometry, MLPCN library, primary screen. TALL-104 LAMP-1 surface exposure; cells stimulated with thapsigargin and PMA. inhibition, % at 10 µM. 0.66% of 360,000 active;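 active = inhibition above about 55%, limit read from the data; inconclusive = no clear call, values can overlap the other calls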
VLA-4 inh = inhibition in human VLA-4 binding assay, primary screen, VLA-4 allosteric modulator project, MLPCN library, flow cytometry, VLA-4 expressing cells. Integrin alpha-4 (Homo sapiens), P13612. ligand binding flow cytometry. inhibition, % (about 7 µM as worked out from the volumes in the protocol). 0.2% of 330,000 active. AID 2557, 2010; in the data active = inhibition above about 50%
JMJD2C inh = inhibitors of GASC-1 histone demethylase, primary screen, biochemical, fluorescence, DELFIA europium | 0.069% of 330,000 active | GST-JMJD2C(1-420) H3K9me3 demethylation | inhibition, % at 2.35 µM;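 active = more than half of a compound's replicate wells show inhibition beyond 50%, single wells judged on their own value; inconclusive = some, but no more than half, of replicates pass 50% inhibition; inactive = no replicate passes 50% inhibition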;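 also: signal counts dimethyl H3K9 product captured on neutravidin plate; 0% = median of DMSO wells and 100% = 0.3 times that DMSO median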
V-ATPase pHluor = regulators of yeast V-ATPase proton pumping, primary screen, pHLuorin cytosolic pH fluorescence | response, % at 10 µM | 0.37% of 350,000 active | S. cerevisiae; in the data active = response mostly above about 7.3%, no sharp cut-off; inactive = mostly below about 5.4%; also: actives read high
MEX-5 binding = MEX-5 zinc finger RNA-binding disruptors – biochemical, C. elegans, fluorescence polarization, MLPCN library, primary screen; 0.38% of 300,000 active; MEX-5/FITC-TCR2 RNA binding; active compounds read low; Zinc finger protein mex-5 (Caenorhabditis elegans), Q9XUB2; activity score (negative = inhibition of binding), % at 10 µM;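 active = inhibition past about -25% in most replicates, and total fluorescence under double the plate's negative control median, limit read from the data; inconclusive = replicates evenly split on the limit, or fluorescence at least double controls; inactive = too little inhibition in most replicates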;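 also: 0% = DMSO and -100% = 5 µM competing unlabeled TCR2 RNA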
m5-HT2A agonist = mouse Htr2a agonists via beta-arrestin recruitment, primary screen, cell-based, luminescence; 0.66% of 360,000 active; CHO-K1 mHTR2A beta-arrestin complementation; percent of 30 µM serotonin response; activation, % at 7.6 µM;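 active = activation above a run cutoff, the mean activation of all tested compounds plus 3 SD, cut at about 14% in these data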;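 also: 0% = plate median of compound wells and 100% = 30 µM serotonin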
The depositor's hits bear a star. The list is not random: actives were taken first. Their share in the collection is about 2.2%.

Results for CC(C)(C)OC(=O)NCc1ccc(NC(=O)c2nc[nH]c2C(=O)NCCNC(=O)c2[nH]cnc2C(=O)Nc2ccc(CNC(=O)OC(C)(C)C)cc2)cc1 ?
Granule exo inh: 62*; VLA-4 inh: -5; JMJD2C inh: -2; V-ATPase pHluor: 10; m5-HT2A agonist: 2

How did O=C(COC(=O)CN=C1NS(=O)(=O)c2ccccc21)Nc1ccccc1OC(F)F do in these assays?
Granule exo inh: -3; VLA-4 inh: -7; JMJD2C inh: 3; V-ATPase pHluor: 15*; MEX-5 binding: -1; m5-HT2A agonist: 2

What do the screens show for `CCCCc1c(-c2ccccc2)ncn1CCc1ccccc1OC`?
Granule exo inh: 17; m5-HT2A agonist: -8

Results for COCC(C)NC(=O)CCS(=O)(=O)c1nc(-c2ccc(OC)cc2)cc(C(F)(F)F)n1 (centres undefined) ?
Granule exo inh: 78*; VLA-4 inh: 6; JMJD2C inh: 2; V-ATPase pHluor: 1; MEX-5 binding: 1; m5-HT2A agonist: 6

Results for Cc1cccn2c(=O)c3cc(C#N)c(=NC(=O)c4ccncc4)n(CCCOC(C)C)c3nc12 ?
Granule exo inh: -3; VLA-4 inh: -6; JMJD2C inh: -7; V-ATPase pHluor: 6; MEX-5 binding: 32; m5-HT2A agonist: 1

How did Cc1ccc(NCC(=O)N/N=C/c2ccc(C(=O)O)cc2)cc1 do in these assays?
Granule exo inh: -2; VLA-4 inh: 4; JMJD2C inh: 16; V-ATPase pHluor: 5; MEX-5 binding: -61*; m5-HT2A agonist: -3

How did Cc1ccc2[nH]c(=O)c(CN(CCO)Cc3nnnn3CCc3ccccc3)cc2c1 do in these assays?
Granule exo inh: 8; VLA-4 inh: 3; JMJD2C inh: 3; V-ATPase pHluor: 14; MEX-5 binding: -32*; m5-HT2A agonist: 4

How did O=C(C1CCCO1)N1CCN(C(=S)Nc2ccc(Cl)cc2Cl)CC1 (centres undefined) do in these assays?
Granule exo inh: -1; VLA-4 inh: -24; JMJD2C inh: -13; V-ATPase pHluor: 17*; MEX-5 binding: 0; m5-HT2A agonist: 2

Results for S=c1[nH]nc(Cc2ccccc2)n1Cc1ccco1 ?
Granule exo inh: -1; VLA-4 inh: 4; JMJD2C inh: 7; V-ATPase pHluor: -2; MEX-5 binding: 2; m5-HT2A agonist: 15*

Results for CCc1cc(C(=O)N/N=C/c2ccc(OC)cc2)c2ccccc2n1 ?
Granule exo inh: -22; VLA-4 inh: 9; JMJD2C inh: -1; V-ATPase pHluor: 1; MEX-5 binding: 0; m5-HT2A agonist: -5

Results for COc1ccc(/C=C2\CCCc3c2nc2ccccc2c3C(=O)O)cc1OC ?
VLA-4 inh: 1; JMJD2C inh: 4; MEX-5 binding: -73*

Results for Cc1ccc2c(cnn2C(=O)CCC(=O)NCc2cccc(Cl)c2)c1 ?
Granule exo inh: 4; VLA-4 inh: -5; JMJD2C inh: -7; V-ATPase pHluor: -1; MEX-5 binding: 2; m5-HT2A agonist: 1

Results for Cc1ccc(S(=O)(=O)N(C(=O)c2ccncc2)c2ccc(OC(=O)c3ccncc3)c3ccccc23)cc1 ?
Granule exo inh: 118*; VLA-4 inh: 18; JMJD2C inh: 14; V-ATPase pHluor: 1; MEX-5 binding: -4; m5-HT2A agonist: -3

Results for Cc1cccc(C)c1NC(=O)Cn1c(=O)c(N2CCCCC2)c(N)n(C)c1=O ?
Granule exo inh: -8; VLA-4 inh: -5; JMJD2C inh: 0; V-ATPase pHluor: -1; m5-HT2A agonist: -5

What do the screens show for `Cc1cc(CNC(=O)Cn2nc(C)c([N+](=O)[O-])c2C)c2ccccc2n1`?
Granule exo inh: 58*; VLA-4 inh: 21; JMJD2C inh: -3; V-ATPase pHluor: -1; m5-HT2A agonist: -4

Results for CCOC(=O)[C@]12CCC=C1N(Cc1ccc3c(c1)OCO3)C(=O)[C@H](CC(=O)NCCCN1CCCC1=O)C2 ?
Granule exo inh: 2; m5-HT2A agonist: -2

Source: PubChem
